Inconclusive results are not listed. Unmarked numbers belong to inactive results. The call rests on the fitted dose curve; in most records, active means well fitted inhibition curve with a large enough effect; inconclusive means small, poorly fitted or top-dose-only effect; inactive means no such curve, though single readings can be large or run the other way.
Experiment: Primary qHTS for small molecule stabilizers of the endoplasmic reticulum resident proteome: Secreted ER Calcium Modulated Protein (SERCaMP) assay (AID 1508630)
Details: SH-SY5Y GLuc-SERCaMP (Gaussia luciferase released on ER calcium loss) secretion, thapsigargin, luminescence; series mostly up to 38.4 µM; activity change, negative = inhibition: at the top concentration
In short: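 GLuc-SERCaMP-expressing SH-SY5Y cells, pretreated 16 h with compound, are challenged with thapsigargin to empty ER calcium stores; after 4 h, coelenterazine is added directly to the medium and luminescence is imaged.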
On the % scale 0 is the no-effect control and ±100 the full control effect.

Compound | activity change, negative = inhibition
COc1c2c(cc3c1C(NC(N)=O)[N+](C)(C)CC3)OCO2 (stereo not given) | -28%
COc1cc(=O)n(C)c2c(OCC3OC(C)(C)OC3(C)C)cccc12 (stereo not given) | -6.1%
Cn1c(=O)c(-c2ccccc2)c(O)c2ccccc21 | -26.6%
CC(C)C1=CC2=CC[C@H]3[C@](C)(C(=O)O)CCC[C@]3(C)C2CC1 (stereo not given in full) | -2.83%
CC(=O)[C@@]1(O)[C@H](O)CC2C3CCC4CC(O)CC[C@]4(C)C3CC[C@@]21C (stereo not given in full) | -2.54%
C[C@@H]1CC[C@H]2[C@H](C)[C@H]3CC[C@H]4C5[C@@H](O)CC6=CC(=O)CC[C@]6(C)[C@H]5C[C@H]4C3C(=O)N2C1 (stereo not given in full) | -22.9%
C=C[C@@H](C1=CC(=O)C(OC)=C(OC)C1=O)c1ccccc1 | 123%
CC12CC[C@@](C(=O)O)(C(=O)C1=O)C2(C)C | -12.3%
Cn1c2c(c(=O)c3ccccc31)C[C@@H](O)C(C)(C)O2 | -24.4%
CN(C)CCc1cc2c(c3c1ccc1ccccc13)OCO2 | 15%
COc1cc2c(cc1O)-c1ccccc1CN(C)C2 | 25.2%
COC(=O)C1C(=O)C(C(=O)/C=C/c2ccco2)C(=O)CC1(C)C (stereo not given) | -12.6%
O=C(O)c1c(C(=O)O)c2ccccc2[nH]c1=O | -23.7%
C=C1C[C@@]23CC4C5[C@@]6(C)C[C@H](O)C[C@@]57C2[C@H](O)[C@@H]1[C@H](O)[C@H]3[C@H]7N4C6 | -24.2%
O=c1cc(-c2cc3ccccc3oc2=O)c2ccc(O)cc2o1 | -21.8%
O=C(O)c1ccccc1-c1oc2cc(O)ccc2c(=O)c1Oc1ccccc1 | 11%
COc1cccc2c(=O)c3ccoc3n(C)c12 | 17.8%
C[n+]1ccc(/C=C/c2ccc3ccccc3c2)cc1 | 4.42%
O=C(O)C1CC[C@@](C(=O)O)(c2ccccc2)c2ccccc21 (stereo not given in full) | -18.4%
COc1ccc(/C=C2\NC(=O)[C@@H]3Cc4ccccc4CN3C2=O)cc1 | 1.26%

Compound | activity change, negative = inhibition
C=CC(C1=CC(=O)C=CC1=O)c1ccc(O)cc1 (stereo not given) | -5.78%
Cc1csc(-c2coc3cc(O[C@@H]4O[C@H](CO)[C@@H](O)[C@@H](O)[C@H]4O)ccc3c2=O)n1 | -16.7%
O=C(O)C(O)C(O)(Cc1ccc(O)cc1)C(=O)O (stereo not given) | -22.1%
Cc1cc(O)c(C)c2c1CC[C@H]1[C@H](C)C(=O)O[C@H]21 | -9.68%
C[C@]12CCC(=O)C=C1CCC1C3CC[C@](O)(C(=O)CO)[C@@]3(C)CC3OC312 (stereo not given in full) | -32.8%
COc1cc2c(cc1OC)C(c1ccccc1)=NCC2 | 20.2%
COc1cc(CCNC(C)=O)c(C(=O)/C=C/c2cccc(OC)c2OC)cc1OC | -19.6%
COc1c(CO)cc(CO)cc(CO)c1=O | -17.8%
C[C@@]12CC(=O)C3=C(CCCC3=O)N1CCc1ccccc12 | -8.78%
COc1cc(C(=O)Oc2ccc3c(OC)c4ccoc4nc3c2OC)cc(OC)c1OC | -5.66%
COc1ccc([C@H]2c3cc(OC)c(OC)cc3C[C@@H](C)[C@@H]2C)cc1OC | -0.607%
C=C1C[C@]23CC[C@H]4C(CO)(CO)C[C@@H](O)C[C@@]4(C)[C@@H]2CC[C@H]1C3 | -0.832%
O=C(NC[C@H](O)c1ccccc1)c1ccccc1 | 26.3%
CC(C)C1NC(C(=O)O)Cc2c1[nH]c1ccccc21 (stereo not given) | -12.4%
CC1=C(C(=O)O)N2C(=O)[C@@H](NC(=O)[C@H](N)C3=CCC=CC3)[C@@H]2SC1 | 1.97%
COc1cc2oc(=O)c3c4c(cc5ccc(c1CCN(C)C)c2c53)OCO4 | 4.89%
C=C[C@]1(C)Cc2occ(C)c2C[C@H]1C(=C)C(=O)O | 0.56%
CCCc1c(OCC(O)COc2ccc3c(=O)cc(C(=O)O)oc3c2CCC)ccc(C(C)=O)c1O (stereo not given) | -17.2%
COc1ccccc1C1OC(=O)CC1C(=O)OC[C@@H]1CCCN2CCCCC12 (stereo not given in full) | 4.32%
C=C1C[C@H](OC(=O)C(C)(O)CCl)C2C(=C)C(=O)O[C@@H]2C2C1C[C@H](O)[C@]2(O)CCl (stereo not given in full) | 123%
